The structures appear in SMILES notation. Where a name gives a salt, the structure may show the parent alone.

What all share (details): treatment time: 24 h
Assay [1] concerns A549-ACTB-RAB5A. The experiment in a line: lowest phenotypically active concentration; higher = less potent. The method in brief:
(§1)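 After 24 h at 0.3, 1, 3 or 9 µM, with four wells per treatment, fifteen gene-edited A549, HepG2 and WPMY1 reporter lines carrying BFP, GFP and RFP/FusionRed were imaged live. Each well's live-cell features were expressed relative to solvent control wells. Deviation required ≥3 of 4 wells past the 95th percentile of control Euclidean distances, and reproducibility a median replicate Pearson correlation over the 95th percentile of non-replicates. Phenotypic activity rested on both.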

Assay [2] concerns A549-ACTB-RAB5A. The experiment in a line: phenotypically active (imaging signature differs from DMSO and reproducible) at any of 0.3-9 uM (binary (1 = active, 0 = inactive)); higher = active. In a few lines:
as §1

Another assay deals with A549-CANX-COX4. Described as above. In a few lines:
as §1

In assay [3] the test system is A549-GM130-SQSTM1. Described as above. The method in brief:
as §1

For another assay, the system named is A549-TP53BP1-CLTA. The assay is described as above. In a few lines: as §1
In assay [4] the test system is A549-TUBA1B-RELA. Described as above. In a few lines: as §1
For the next assay, the system named is HepG2-ACTB-RAB5A. The assay is described as above. In a few lines:
as §1

For assay [5], the system named is HepG2-CANX-COX4. The assay is described as above. The method in brief: as §1
For the next assay, the system named is HepG2-GM130-SQSTM1. Described as above. In a few lines: as §1
In assay [6] the test system is HepG2-TP53BP1-CLTA. The assay is described as above. The method in brief: as §1
Another assay deals with HepG2-TUBA1B-RELA. Described as above. The method in brief:
as §1

In the next assay the test system is WPMY1-ACTB-RAB5A. The assay is described as above. In a few lines: as §1
The next assay concerns WPMY1-CANX-COX4. The description is as above. The method in brief: as §1
The test system of the next assay is WPMY1-GM130-SQSTM1. The assay is described as above. The method in brief:
as §1

Another assay has as its system WPMY1-TP53BP1-CLTA. The assay is described as above. The method in brief:
as §1

A further assay has as its system WPMY1-TUBA1B-RELA. Described as above. The method in brief:
as §1

Assay [7] has as its system A549-TUBA1B-RELA. Description: lowest phenotypically active concentration; higher = less potent. The method in brief: as §1
Assay [8] relates to HepG2-CANX-COX4. Described as above. In a few lines: as §1
Assay [9] deals with A549-GM130-SQSTM1. The description is as above. In a few lines: as §1
Assay [10] has as its system HepG2-TP53BP1-CLTA. Described as above. The method in brief:
as §1

Turning to `O=C1C[C@@H]2OCC=C3CN4CC[C@]56c7ccccc7N1[C@H]5[C@H]2[C@H]3C[C@H]46` [Strychnine], the “lowest phenotypically active concentration” value in the assay on A549-ACTB-RAB5A [1] is 9 µM. Further, the phenotypically active in the assay with A549-ACTB-RAB5A [2] is 1 (active); with A549-CANX-COX4, 0 (inactive); with A549-GM130-SQSTM1 [3], 0 (inactive); with A549-TP53BP1-CLTA, 0 (inactive); with A549-TUBA1B-RELA [4], 0 (inactive); with HepG2-ACTB-RAB5A it was 0 (inactive). Moreover, the phenotypically active in the assay with HepG2-CANX-COX4 [5], in the assay on HepG2-GM130-SQSTM1, in the assay on HepG2-TP53BP1-CLTA [6], in the assay with HepG2-TUBA1B-RELA, with WPMY1-ACTB-RAB5A and with WPMY1-CANX-COX4 was 0 (inactive) throughout. In addition, the phenotypically active with WPMY1-GM130-SQSTM1, with WPMY1-TP53BP1-CLTA and in the assay on WPMY1-TUBA1B-RELA was 0 (inactive) throughout.
`C[N+]1([O-])[C@@H]2C[C@@H](OC(=O)[C@H](CO)c3ccccc3)C[C@H]1[C@@H]1O[C@@H]12` (some centres undefined) [Genoscopolamine HBr]: the phenotypically active in the assay with A549-ACTB-RAB5A [2], in the assay on A549-CANX-COX4, in the assay on A549-GM130-SQSTM1 [3], in the assay with A549-TP53BP1-CLTA, in the assay with A549-TUBA1B-RELA [4] and with HepG2-ACTB-RAB5A was 0 (inactive) throughout. Further, the phenotypically active with HepG2-CANX-COX4 [5], in the assay on HepG2-GM130-SQSTM1, in the assay with HepG2-TP53BP1-CLTA [6], in the assay with HepG2-TUBA1B-RELA, in the assay with WPMY1-ACTB-RAB5A and in the assay with WPMY1-CANX-COX4 was 0 (inactive) in each case. Further, the phenotypically active with WPMY1-GM130-SQSTM1, in the assay with WPMY1-TP53BP1-CLTA and in the assay with WPMY1-TUBA1B-RELA was 0 (inactive) each time.
Turning to `CCCCCCCCCC(=O)O[C@H]1CC[C@H]2[C@@H]3CCC4=CC(=O)CC[C@@H]4[C@H]3CC[C@]12C` [nandrolone-decanoate], the phenotypically active in the assay on A549-ACTB-RAB5A [2], with A549-CANX-COX4, with A549-GM130-SQSTM1 [3], in the assay on A549-TP53BP1-CLTA, in the assay on A549-TUBA1B-RELA [4] and in the assay on HepG2-ACTB-RAB5A was 0 (inactive) in each case. The phenotypically active with HepG2-CANX-COX4 [5], with HepG2-GM130-SQSTM1, with HepG2-TP53BP1-CLTA [6], in the assay on HepG2-TUBA1B-RELA, in the assay on WPMY1-ACTB-RAB5A and in the assay on WPMY1-CANX-COX4 was 0 (inactive) in each case. Also, the phenotypically active in the assay with WPMY1-GM130-SQSTM1, in the assay with WPMY1-TP53BP1-CLTA and in the assay on WPMY1-TUBA1B-RELA was 0 (inactive) each time.
As for `CC[C@H]1CN2CC[C@H]1C[C@@H]2[C@@H](O)c1ccnc2ccc(OC)cc12` [Hydroquinidine HCl], the “lowest phenotypically active concentration” value with A549-ACTB-RAB5A [1], in the assay on A549-TUBA1B-RELA [7] and in the assay on HepG2-CANX-COX4 [8] was 9 µM throughout. The phenotypically active was 1 (active) in the assay with A549-ACTB-RAB5A [2]; 0 (inactive) in the assay on A549-CANX-COX4; 0 (inactive) with A549-GM130-SQSTM1 [3]; 0 (inactive) with A549-TP53BP1-CLTA; 1 (active) in the assay on A549-TUBA1B-RELA [4]; 0 (inactive) with HepG2-ACTB-RAB5A. Besides, the phenotypically active is 1 (active) with HepG2-CANX-COX4 [5]; 1 (active) in the assay on HepG2-GM130-SQSTM1; 0 (inactive) in the assay on HepG2-TP53BP1-CLTA [6]; 0 (inactive) in the assay with HepG2-TUBA1B-RELA; 1 (active) with WPMY1-ACTB-RAB5A; 1 (active) in the assay on WPMY1-CANX-COX4. For the same compound, the phenotypically active in the assay with WPMY1-GM130-SQSTM1 is 0 (inactive); with WPMY1-TP53BP1-CLTA it was 0 (inactive); in the assay on WPMY1-TUBA1B-RELA, 1 (active).
As to `COc1ccc(CCN2CCC(Nc3nc4ccccc4n3Cc3ccc(F)cc3)CC2)cc1` [astemizole], the “lowest phenotypically active concentration” value in the assay with A549-ACTB-RAB5A [1] is 1 µM; with A549-GM130-SQSTM1 [9], at most 0.3 µM; with A549-TUBA1B-RELA [7], 1 µM; in the assay on HepG2-CANX-COX4 [8], 3 µM; in the assay on HepG2-TP53BP1-CLTA [10] it was 3 µM. For the same compound, the phenotypically active in the assay on A549-ACTB-RAB5A [2], with A549-CANX-COX4, with A549-GM130-SQSTM1 [3], with A549-TP53BP1-CLTA, with A549-TUBA1B-RELA [4] and with HepG2-ACTB-RAB5A was 1 (active) each time. Besides, the phenotypically active in the assay with HepG2-CANX-COX4 [5], in the assay on HepG2-GM130-SQSTM1, in the assay with HepG2-TP53BP1-CLTA [6], in the assay on HepG2-TUBA1B-RELA, in the assay on WPMY1-ACTB-RAB5A and in the assay on WPMY1-CANX-COX4 was 1 (active) in each case. The phenotypically active in the assay with WPMY1-GM130-SQSTM1, in the assay on WPMY1-TP53BP1-CLTA and in the assay on WPMY1-TUBA1B-RELA was 1 (active) throughout.

(Values after the supplement of paper PMC7411054.)
